Source: PubChem
This excerpt belongs to a sample that is enriched for hits.
Sm TGR inh – S. mansoni TGR enzyme inhibition; Q962Y6; purified TGR, DTNB reduction, TNB absorbance 405 nm; Potency, µM (top dose mostly 114 µM), inactives show top-dose activity change, negative = inhibition, most hits filed as inhibitors; 360,000 tested, 3% active; AID 485364; also: potency is read from the fitted curve at half-maximal effect; % is scaled to controls: 0 for no effect and ±100 for the full control effect; nearly all actives have a fitted effect of over 60% in size
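First, TGR (20 nM dispensed) and NADPH were mixed with compound. Second, a 15 min room-temperature incubation followed. Third, further NADPH and then DTNB were added to start the reaction. Finally, TNB absorbance was monitored kinetically.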
Giardia FBPA inh – inhibitors of Giardia lamblia fructose-1,6-bisphosphate aldolase | AID 2451 | Potency, µM (doses to about 59.6 µM), without a hit: top-dose activity, negative = inhibition, actives largely listed as inhibitors | 290,000 tested, 0.71% active | purified Giardia FBPA | A8B2U2; also: potency is read from the fitted curve at half-maximal effect; % is scaled to controls: 0 for no effect and ±100 for the full control effect; nearly all actives have a fitted effect of over 55% in size
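Giardia FBPA (40 nM reagent) was preincubated 10 min at RT with compound (up to 57.5 uM final), then substrate plus GAPDH/TPI/NAD/arsenate coupling system with diaphorase/resazurin was added; resorufin fluorescence (525/598 nm) was read after 20 min.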
CHX counter – affects cycloheximide protein synthesis inhibition readout, counter-screen | cell reporter, cycloheximide protein synthesis inhibition counterscreen | max response, % | 300,000 tested, 12% active; in the data active = max response mostly above about 13%, no sharp cut-off; inactive = mostly below about 14%; also: read at 38.3 µM for the half of the compounds with a filed dose; 0% is about no effect
Shiga inhibitor – Shiga toxin inhibition; Vero cells, Shiga toxin protein synthesis inhibition reporter; inhibition, % at 38.7 µM; 290,000 tested, 9.2% active; in the data active = inhibition mostly above about 28%, no sharp cut-off; inactive = mostly below about 43%; also: 0% is about no effect
LmPK inh – inhibitors of Leishmania mexicana pyruvate kinase; Q27686; AID 1721; Potency, µM (doses to about 57.5 µM), for inactives: at the highest dose activity change, negative = inhibition, hits mostly inhibitors; purified LmPK, Kinase-Glo ATP luminescence, 1 h; 290,000 tested, 0.37% active; also: potency is read from the fitted curve at half-maximal effect; % is scaled to controls: 0 for no effect and ±100 for the full control effect
Target sequence (Q27686 whole entry, looked up): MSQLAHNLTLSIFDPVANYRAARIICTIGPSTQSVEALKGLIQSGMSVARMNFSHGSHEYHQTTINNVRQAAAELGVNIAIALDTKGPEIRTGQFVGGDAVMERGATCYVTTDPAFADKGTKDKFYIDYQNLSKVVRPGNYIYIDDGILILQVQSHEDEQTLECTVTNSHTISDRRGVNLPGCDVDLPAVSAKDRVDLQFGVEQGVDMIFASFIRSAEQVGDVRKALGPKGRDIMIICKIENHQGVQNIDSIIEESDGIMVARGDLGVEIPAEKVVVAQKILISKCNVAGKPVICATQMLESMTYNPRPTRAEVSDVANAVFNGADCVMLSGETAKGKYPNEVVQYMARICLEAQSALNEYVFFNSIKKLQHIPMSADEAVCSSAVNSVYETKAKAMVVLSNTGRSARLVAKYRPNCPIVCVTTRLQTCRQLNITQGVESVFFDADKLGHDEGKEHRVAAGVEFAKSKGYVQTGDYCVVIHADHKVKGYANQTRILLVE
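qHTS format; LmPK 0.1 nM; substrates PEP 0.5 mM and ADP 0.1 mM. One-hour room-temperature incubation, then coupled luciferase luminescence; 0.5 nM enzyme wells mark activation.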
Tb PYK inh – T. brucei pyruvate kinase inhibition; TbPYK enzyme, Kinase-Glo Plus ATP luminescence, 45 min; Potency, µM (titrated, usually from 76.8 µM), without a hit: top-dose activity, negative = inhibition, most hits filed as inhibitors; 410,000 tested, 0.12% active; also: potency is read from the fitted curve at half-maximal effect; % is scaled to controls: 0 for no effect and ±100 for the full control effect; nearly all actives have a fitted effect of over 50% in size
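T. brucei PYK with substrate was exposed to pin-transferred compounds across a concentration series, then started with 130 uM ADP (final). After 45 min at room temperature, Kinase-Glo Plus luminescence was read, normalized and curve-fitted.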
* hit, by the source's call; u = inconclusive; x = not tested or not shown; [ ] = another dose, or the depositor's remark. Unless noted, calls follow the shape of the dose curve; as a rule, active = well fitted curve in the direction sought with a large enough effect; inconclusive = small, poorly fitted or top-dose-only effect, or another doubt; inactive = no such curve, though single readings can be large; an effect the other way counts as inactive or inconclusive.

SMILES	Sm TGR inh	Giardia FBPA inh	CHX counter	Shiga inhibitor	LmPK inh	Tb PYK inh
Cc1cc(/C=C2/NC(=S)NC2=O)c(C)n1-c1cccnc1	-26%	-16%	37*	51*	-5%	-2%
COCCc1nn2c(=O)cc(COC(=O)c3ccc4c(c3)OCO4)nc2s1	-2%	x	x	x	x	-3%
COc1cc(SC)ccc1C(=O)Nc1ccc(Br)cn1	2%	-12%	31*	76*	u	1%
COc1ccc(NC(=O)/C=C/c2ccccc2)c([N+](=O)[O-])c1	-2%	11%	65*	126*	1%	-5%
Cn1nc(SCc2ccccc2)c(=O)[nH]c1=O	x	x	x	x	x	-1%
CCOC(=O)C1CCCN(C(=O)Cn2ncc3c(C)n(Cc4ccccc4Cl)c(C)c3c2=O)C1 (centres undefined)	-14%	x	x	x	x	0%
Cc1ccc(-c2nc(N3CCN(S(=O)(=O)c4ccc(F)cc4)CC3)c3ccc(Cl)cc3n2)cc1	x	x	-7	-17	x	x
Cc1ccc(S(=O)(=O)NCCC(=O)N2CCN(C/C=C/c3ccccc3)CC2)cc1	-11%	x	x	x	x	3%
O=C(NCc1ccccc1)Nc1cccn(Cc2ccccc2F)c1=O	-13%	-5%	20*	5	-2%	2%
Cc1ccc(NC(=O)CSc2nccn2C2CCCC2)cc1	4%	x	x	x	x	1%
CC(C)NC[C@H](O)COc1ccc(CC(N)=O)cc1	-8%	1%	x	x	x	-4%
CCSc1ncc(Cl)c(C(=O)Nc2ccc(S(=O)(=O)N3CCCCC3)cc2)n1	16%	x	x	x	x	-1%
N#C/C(=C\c1ccc(OCc2cccc(C(=O)O)c2)cc1)C(=O)NCc1ccco1	0%	13%	52*	101*	0%	5%
CCC1CSC(=Nc2ccc(C)cc2)N1C(=O)CN1C(=O)NC2(CCCC2)C1=O (centres undefined)	3%	-2%	34*	74*	1%	3%
CCSc1nnnn1-c1ccccc1	0%	-2%	-2	-16	0%	-6%
O=C(NCCc1ccccc1)c1noc2c1CCCCC2	-6%	0%	35*	96*	0%	0%
COc1ccc(CNC(=O)Nc2ccc(C)cc2)cc1	-1%	-3%	24*	76*	-1%	-4%
COc1ccc(N/C=C/C(=O)c2cc(OC)c(OC)c(OC)c2)cc1	5%	11%	17*	x	1%	-7%
S=C(NCCc1ccccc1)Nc1ccc(Cl)cc1Cl	1%	5%	34*	61*	-1%	0%
COCC(=O)N1CCCC(C(=O)c2ccc(-c3ccccc3)c(F)c2)C1 (centres undefined)	8%	0%	28*	20	-1%	1%
CCC(=O)c1ccc(OCc2ccccc2)c(OC)c1	7%	2%	43*	88*	0%	-2%
COC(=O)c1ccccc1NC(=O)CSc1ccc(C)cc1	-2%	0%	-2	17	-8%	0%
CCOC(=O)C1C(=O)C=C(c2ccccc2)CC1c1ccccc1 (centres undefined)	x	x	x	x	x	-2%
CCC1CCCCN1C(=O)CSc1nnc(-c2ccc(Cl)s2)o1 (centres undefined)	7%	6%	38*	82*	5%	-6%
COc1ccc(Nc2nc(NCCO)nc(OC)n2)cc1	-13%	0%	2	9	-1%	-7%
SMILES	Sm TGR inh	Giardia FBPA inh	CHX counter	Shiga inhibitor	LmPK inh	Tb PYK inh
COc1cc(/C=C2/C(=O)ON=C2c2ccccc2)ccc1O	25µM*	-3%	3	-12	-12%	-25%
O=C(/C=C/c1cccc(O)c1)c1cccnc1	u	-4%	11	19	-6%	-4%
O=C(CCCn1c(=O)c2cccn2c2ccccc21)Nc1cccc(Cl)c1	-9%	x	x	x	x	-2%
COC(=O)CSc1nc2ccc(N)cc2s1	-4%	u	19*	25	3%	-7%
COC(=O)[C@@]1(Cc2ccc(OC)cc2)[C@H]2c3cc(C(=O)N(C)C)n(CCN4CNCC4=O)c3C[C@H]2CN1C(=O)c1ccccc1	x	3%	x	x	x	x
COc1ccc(N2CCN(C(=O)Cc3ccc(Cl)cc3)CC2)cc1	-15%	2%	-4	-6	-1%	0%
Cc1c(C(=O)N2CCN(C3CCS(=O)(=O)C3)CC2)oc2ccc(Cl)cc12 (centres undefined)	2%	x	x	x	x	-10%
CC(C)n1c(=O)c2ccccc2n1Cc1cn(-c2ccccc2)nn1	x	x	x	x	x	4%
CSc1ccccc1-c1nnc(-c2ccc(C)cc2)o1	1%	-12%	39*	143*	-7%	-1%
CC1CCCCN1C(=O)CSc1nnc(-c2cccs2)o1 (centres undefined)	4%	x	48*	67*	-7%	1%
N#C/C(=N/Nc1ccccc1[N+](=O)[O-])C(N)=S	7%	-24%	5	28	1%	-10%
CCOC(=O)Cc1ccc(NC(=O)n2ncc3c(C)cccc32)cc1	7%	x	x	x	x	-1%
CN(C)CCC=C1c2ccccc2CCc2ccccc21	7.1µM*	u	-4	-3	2%	3%
COc1ccc(N=C2NC(=O)/C(=C\C=C\c3ccccc3)S2)cc1	6%	-1%	-3	-12	17%	3%
COc1cc(C=C2C(=O)OC(C)(C)OC2=O)ccc1OCC(=O)Nc1ccccc1	0%	-7%	17*	95*	-5%	-5%
CCOC(=O)N1CCN(C(=O)CSCC(=O)Nc2nc(-c3ccc(Cl)s3)cs2)CC1	-6%	-5%	14*	-15	-1%	0%
COc1cc(NC(=O)Cn2c(=O)oc3cc(S(=O)(=O)N4CCCCCC4)ccc32)cc(OC)c1	8%	x	x	x	x	4%[15.4 µM]
CC(CN1CCCCC1)OC(=O)c1ccc(Cl)cc1 (centres undefined)	4%	-5%	-7	25	-5%	1%
CC(/C=C/c1ccco1)=N/NC(=O)c1ccc(C)nc1	45µM*	-24%	7	11	1%	-3%
CC(C)(C)N1C(=O)c2ccc(C(=O)Nc3nccs3)cc2C1=O	2%	7%	31*	57*	3%	-4%
CC(=O)c1sc(NC(=O)C2COc3ccccc3O2)nc1C (centres undefined)	-9%	5%	21*	36	-26%	-8%
COc1ccc(Cl)cc1NC(=O)c1cc2nc(-c3ccc4c(c3)OCO4)cc(C(F)(F)F)n2n1	2%	x	x	x	x	2%
CCOC(=O)c1ccc(NC(=S)NCc2cccnc2)cc1	0%	1%	13*	16	0%	-4%
c1ccc(OCCOc2ccccc2-c2nnco2)cc1	7%	-11%	15*	136*	1%	6%
